# Laboratory results published in PubChem BioAssay (Tox21).
# Records with an inconclusive call do not appear. Active and inactive are the calls of the source. The call rests on the fitted dose curve.
# Assay: qHTS assay for small molecule agonists of the p53 signaling pathway (AID 651631); further: nearly all actives have a fitted effect of over 15% in size
# Details: HCT-116 p53RE-bla reporter, beta-lactamase FRET ratio, 16 h; series mostly up to 73.3 µM
# Text: U.S. Tox21 Program National Center for Advancing Translational Sciences [NCATS] NIH Chemical Genomics Center [NCGC] U.S. Environmental Protection Agency [EPA] National Institutes of Environmental Health Sciences [NIEHS] National Toxicology Program [NTP] U.S. Food and Drug Administration [FDA] Tox21 Assay Overview: p53, a tumor suppressor protein, is activated following cellular insult, including DNA damage and other cellular stresses. The activation of p53 regulates cell fate by inducing DNA repair, cell cycle arrest, apoptosis, or cellular senescence. The activation of p53, therefore, is a good indicator of DNA damage and other cellular stresses. The CellSensor p53RE-bla HCT-116 cell line (Invitrogen) contains a stably integrated beta-lactamase reporter gene under control of the p53 response elements. The activation of the reporter gene under culture conditions can be detected by fluorescence intensity. This cell line was used to screen the Tox21 compound library in a 1536-well plate format and to identify agonists that activate the p53 signaling pathway.
# Tox21 Assay Protocol Summary: The p53RE-bla cells were dispensed at 4,000 cells/5 ul/well in 1536-well black wall/clear bottom plates using a Multidrop dispenser. After the assay plates were incubated at a 37 C/5% CO2 incubator for 5 hours, 23 nL of compounds dissolved in DMSO, positive controls or DMSO only was transferred to the assay plate by a pin tool. The plates were incubated at 37 C for 16 hours. After 1 uL of LiveBLAzerTM B/G FRET substrate was added using a Flying Reagent Dispenser, the plates were incubated at room temperature for 2 hours, and fluorescence intensity was measured by an Envision plate reader.
# On the % scale 0 is the no-effect control and ±100 the full control effect.
Compound,outcome,activation
CC1COc2ccccc2N1 (stereo not given),inactive,
O=S(O)(O)=S,,-6.63% [at 8.3 µM] (inactive)
CC(C)C[C@H](NC(=O)CNC(=O)[C@H](Cc1ccc(O)cc1)NC(=O)[C@H](CO)NC(=O)[C@H](Cc1c[nH]c2ccccc12)NC(=O)[C@H](Cc1cnc[nH]1)NC(=O)[C@@H]1CCC(=O)N1)C(=O)N[C@@H](CCCN=C(N)N)C(=O)N1CCC[C@H]1C(=O)NCC(N)=O (stereo in doubt),inactive,
CCOC(=O)/C=C/c1ccccc1,inactive,
COc1cc(NS(=O)(=O)c2ccc(N)cc2)nc(OC)n1,inactive,
NCCN1CCOCC1,inactive,
CCCCNc1ccc(C(=O)OCCN(C)C)cc1,inactive,
CC(C)NCC(O)COc1ccc(COCCOC(C)C)cc1 (stereo not given),inactive,
CC(=O)NCCCCCC(=O)O,inactive,
O=C(CS(=O)Cc1ccco1)NC/C=C\COc1cc(CN2CCCCC2)ccn1 (stereo not given),inactive,
CC(C)=O,inactive,
C=CCCCCCCCCCCCC,inactive,
CC(N)C(=O)OC(C)(C)Cc1ccc(Cl)cc1 (stereo not given),inactive,
Cc1ccsc1/C=C/C1=NCCCN1C,inactive,
C[C@@H]1O[C@@H](O[C@@H]2[C@@H](O)[C@H](OCCc3ccc(O)c(O)c3)O[C@H](CO[C@@H]3O[C@H](CO)[C@@H](O)[C@H](O)[C@H]3O)[C@H]2OC(=O)/C=C/c2ccc(O)c(O)c2)[C@H](O)[C@H](O)[C@H]1O,inactive,
CCCN1C[C@H](CSC)C[C@@H]2c3cccc4[nH]cc(c34)C[C@H]21,inactive,
O=C1c2ccccc2C(=O)N1CCl,inactive,
N[C@@H](CCC(=O)Nc1ccc([N+](=O)[O-])cc1)C(=O)O,inactive,
COc1ccc(C2CNC(=O)C2)cc1OC1CCCC1 (stereo not given),inactive,
O=C(O)c1cc(Cl)cc([N+](=O)[O-])c1Cl,inactive,

Compound,outcome,activation
CC(=O)Nc1ccc(S(=O)(=O)Nc2ccc([N+](=O)[O-])cc2)cc1,inactive,
C=Cc1ccccn1,inactive,
CCCCCOC(=O)CCC,inactive,
COc1ccc(S(=O)(=O)N2c3ccc(Cl)cc3[C@@](O)(c3ccccc3Cl)[C@H]2C(=O)N2CCC[C@@H]2C(N)=O)cc1OC,inactive,
COc1cc(C(=S)N2CCOCC2)cc(OC)c1OC,inactive,
Cc1c(I)c(=O)n(-c2ccccc2)n1C,inactive,
ClCCCl,inactive,
Cc1ccc2c(c1)OCC(=O)CO2,inactive,
COC(=O)c1ccccc1C(=O)c1ccc(OCCN2CCCCC2)cc1,inactive,
COC(=O)[C@@H]1[C@H]2C[C@H]3c4[nH]c5ccccc5c4CCN3C[C@@H]2CC[C@@H]1O,inactive,
O=S(=O)(O)CCN1CCN(CCO)CC1,inactive,
CC(=O)c1sc(C)nc1C,inactive,
C=C(C)C1CCC(C)(O)CC1 (stereo not given),inactive,
Cc1cccc(C)c1OCC(C)N (stereo not given),inactive,
COc1ccc(Br)c(C)c1,inactive,
CCCCCCOC(=O)CC,inactive,
CCCOC(=O)C(C)O (stereo not given),inactive,
Cc1cc(C(C)(C)C)c(O)c(C)c1CC1=NCCN1,inactive,
O=P(O)(O)OP(=O)(O)O,inactive,
CCOC(=O)[C@H](CCc1ccccc1)N[C@@H](C)C(=O)N1C(=O)N(C)C[C@H]1C(=O)O,inactive,
